Test results from PubChem BioAssay (NCATS).
Inconclusive results are not listed. Entries that show only a call come without a potency. Calls of active or inactive are those of the source. Calls come from the whole dose curve; as a rule, active = well fitted curve in the direction sought with a large enough effect; inconclusive = small, poorly fitted or top-dose-only effect, or another doubt; inactive = no such curve, though single readings can be large; an effect the other way counts as inactive or inconclusive.

How the values were obtained:
[1] = qHTS of pediatric cancer cell lines to identify multiple opportunities for drug repurposing: Primary screen for U-2 OS cells (AID 1347096); note: nearly all actives have a fitted effect of over 50% in size
Procedure, shortened: (§1)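 Cells (500-1,000/well) rested 5 h, then received compounds for 48 h; metabolically active cells were measured by CellTiter-Glo luminescence. Final concentrations spanned up to 46 µM (MIPE, 11-point) or 0.59 nM-46 µM (NPC, 8-point) in primary screens, 11-point in follow-ups.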

[2] = qHTS of pediatric cancer cell lines to identify multiple opportunities for drug repurposing: Primary screen for SK-N-SH cells (AID 1347098); note: nearly all actives have a fitted effect of over 65% in size; note: potency is the fitted concentration of half-maximal effect
Procedure, shortened: as §1

[3] = qHTS of pediatric cancer cell lines to identify multiple opportunities for drug repurposing: Primary screen for LAN-5 cells (AID 1347100); note: potency is the fitted concentration of half-maximal effect
Procedure, shortened: as §1

[4] = qHTS of pediatric cancer cell lines to identify multiple opportunities for drug repurposing: Primary screen for BT-12 cells (AID 1347101); note: nearly all actives have a fitted effect of over 25% in size; note: potency is the fitted concentration of half-maximal effect
Procedure, shortened: as §1

[5] = qHTS of pediatric cancer cell lines to identify multiple opportunities for drug repurposing: Primary screen for Rh18 cells (AID 1347102); note: nearly all actives have a fitted effect of over 65% in size; note: potency is the fitted concentration of half-maximal effect
Procedure, shortened: as §1

[6] = qHTS of pediatric cancer cell lines to identify multiple opportunities for drug repurposing: Primary screen for OHS-50 cells (AID 1347103); note: nearly all actives have a fitted effect of over 40% in size; note: potency is the fitted concentration of half-maximal effect
Procedure, shortened: as §1

[7] = qHTS of pediatric cancer cell lines to identify multiple opportunities for drug repurposing: Primary screen for MG 63 (6-TG R) cells (AID 1347105); note: nearly all actives have a fitted effect of over 50% in size; note: potency is the fitted concentration of half-maximal effect
Procedure, shortened: (§2)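 Primary screen of approved and investigational compounds on cells in growth media at 37 degrees C, 5% CO2. MIPE set at 11-point and NPC set at 8-point dilutions; viability scored by ATP-based luminescence at 48 hours.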

[8] = qHTS of pediatric cancer cell lines to identify multiple opportunities for drug repurposing: Primary screen for NB1643 cells (AID 1347099); note: nearly all actives have a fitted effect of over 50% in size; note: potency is the fitted concentration of half-maximal effect
Procedure, shortened: as §2

[9] = qHTS of pediatric cancer cell lines to identify multiple opportunities for drug repurposing: Primary screen for Saos-2 cells (AID 1347097); note: nearly all actives have a fitted effect of over 40% in size; note: potency is the fitted concentration of half-maximal effect
Procedure, shortened: as §2

[10] = qHTS of pediatric cancer cell lines to identify multiple opportunities for drug repurposing: Primary screen for RD cells (AID 1347104); note: nearly all actives have a fitted effect of over 55% in size; note: potency is the fitted concentration of half-maximal effect
Procedure, shortened: as §2

Row | Compound | Potency [1] | Potency [2] | Potency [3] | Potency [4] | Potency [5] | Potency [6] | Potency [7] | Potency [8] | Potency [9] | Potency [10]
1 | COc1ccc(-c2oc3cc(OC)ccc3c2C(=O)c2ccc(C#N)cc2)cc1 | inactive | 24.1 µM (active) | 833 nM (active) | 1.09 µM (active) | inactive | 0.968 µM (active) |  |  |  | 
2 | CC(C=CC1=C(C)CCCC1(C)C)=CC=CC(C)=CC(=O)O | inactive | inactive | inactive | inactive | inactive | 0.344 µM (active) | 9.35 µM (active) |  |  | 
3 | CN(C)c1ccc(C2Nc3ccc4ccccc4c3C3=C2C(=O)CC(C)(C)C3)cc1Br (stereo not given) | inactive | inactive | inactive | inactive |  |  |  | 20.9 µM (active) |  | 
4 | Cc1cc(SCc2sc(-c3ccc(C(F)(F)F)cc3)nc2C)ccc1OCC(=O)O | inactive |  | inactive |  | inactive |  | inactive |  | inactive | inactive
5 | CC[C@@H](C)[C@H](NC(=O)[C@H](CC1CCCCC1)NC(=O)c1ccno1)C(=O)N1CCC2(CCc3ccccc32)CC1 | inactive | inactive |  |  | inactive | 17.2 µM (active) | inactive | 23.5 µM (active) |  | 
6 | CCOc1ccn(-c2ccc(F)cc2)c(=O)c1C(=O)Nc1ccc(Oc2ccnc(N)c2Cl)c(F)c1 | inactive |  | 7430 nM (active) |  |  | 19.3 µM (active) |  |  | 16.6 µM (active) | inactive
7 | CCn1cc(C(=O)O)c(=O)c2cc(F)c(N3CCNC(C)C3)c(F)c21 (stereo not given) | inactive |  | inactive | inactive | inactive | inactive | inactive |  | inactive | inactive
8 | NC(N)=NC(=O)c1nc(Cl)c(N)nc1N | inactive |  | inactive | inactive | inactive | inactive | inactive |  | inactive | inactive
9 | C[C@]1(c2nc3c(C(N)=O)cccc3[nH]2)CCCN1 | inactive |  |  |  |  |  | inactive |  | 20.9 µM (active) | 
10 | CC(C)OC(=O)C1=CN(C(=O)c2ccc(F)c(F)c2)CC(C)(C)c2c1[nH]c1ccccc21 | inactive | inactive | inactive | inactive | inactive | inactive | inactive |  |  | inactive
11 | Nc1nccc(-c2ccc3noc(-c4ccc(Cl)cc4)c3c2)n1 | inactive |  | inactive |  | inactive |  | inactive | 16.6 µM (active) | inactive | inactive
12 | COc1cc2nccc(Oc3ccc(NC(=O)NC4CC4)c(Cl)c3)c2cc1C(N)=O | inactive | 1.52 µM (active) | 372 nM (active) | 6.85 µM (active) | 5.26 µM (active) |  |  | 2.96 µM (active) |  | 14.8 µM (active)
13 | Cc1oncc1C(=O)Nc1ccc(C(F)(F)F)cc1 | inactive |  | inactive |  | inactive |  | inactive | inactive | inactive | inactive
14 | C[C@H](NC(=O)Cc1cc(F)cc(F)c1)C(=O)N[C@@H]1C(=O)N(C)c2ccccc2-c2ccccc21 | inactive | 12.1 µM (active) | inactive | inactive | inactive |  | 11.8 µM (active) |  |  | 16.6 µM (active)
